Where “and” joins values, the source holds several entries; their conditions need not be identical. Equal entries are not always repeated. Calls of active or inactive are those of the source. The calls were made as follows: active = hit-call score of the fitted dose curve at least 0.9, where 1 is the maximum; inactive = score below 0.9.
What follows are compounds tested on Monocyte Chemoattractant Protein-1 (MCP1), CCL2 (gene 6347) (assay: BSK_SAg_MCP1: BioMAP Diversity Plus: SAg Assay for Monocyte Chemoattractant Protein-1 (MCP1) Biomarker Activity (AID 2283090)). Conditions: primary human HUVEC with PBMC; actives raise or lower the signal.
Experimental: BSK_SAg is a cell-based, multiplexed-readout assay that uses umbilical vein endothelium and peripheral blood mononuclear cells, a human vascular primary cell co-culture, with measurements taken at 24 hours after chemical dosing in a 96-well plate.BSK_SAg_MCP1 is an assay component measured in the BSK_SAg assay. It measures MCP-1 antibody related to regulation of gene expression using ELISA technology.Data from the assay component BSK_SAg_MCP1 was analyzed into 1 assay endpoint. This assay endpoint, BSK_SAg_MCP1, was analyzed with bidirectional fitting relative to DMSO as the negative control and baseline of activity. Using a type of binding reporter, gain or loss-of-signal activity can be used to understand changes in the signaling as they relate to the gene CCL2. Furthermore, this assay endpoint can be referred to as a primary readout, because this assay has produced multiple assay endpoints where this one serves a signaling function. To generalize the intended target to other relatable targets, this assay endpoint is annotated to the cytokine intended target family, where the subfamily is chemotactic factor.
The levels of cell surface (or secreted, indicated by the prefix "s") biomarker endpoints were measured by ELISA. Overt cytotoxicity to cells in confluent adherent cultures (all systems other than the BT system) was assessed by measuring total protein levels using sulforhodamine B (SRB) staining in parallel cultures at the time of biomarker measurements, indicated as SRB endpoints. For proliferation assays for adherent cell types, individual cell types are cultured at sub-confluence and relative cell numbers quantified by SRB staining at time points optimized for each system (48 h: 3C and CASM3C systems; 72 h: BT and HDF3CGF systems; 96 h: SAg system). SRB was performed by staining cells with 0.1% SRB after fixation with 10% TCA and reading wells at 560 nm.Viability and proliferation of PBMC (T cells) was quantified by Alamar Blue reduction for the SAg and BT systems. For PBMC viability (referred to as PBMC Cytotoxicity within the assay endpoint names), cells were plated (75,000/well in a 96-well plate) and then chemical samples added for 1 h before addition of activators, SEB and TSST-1 (20 ng/mL final concentration each). Cells were incubated for 90 h. Then, Alamar Blue (20 uL/well) (Invitrogen, Cat DAL1100) was added for 6 h, and the plates were read with a fluorescence microplate reader at 546/580 nm (excitation/emission). For PBMC proliferation, cells were plated and activated as above but incubated for only 16 h prior to addition of Alamar Blue. Plates were read after 6 h.

Row | SMILES | AC50 | outcome
1 | OCC(F)(OC(F)(F)C(F)(OC(F)(F)C(F)(F)C(F)(F)F)C(F)(F)F)C(F)(F)F (stereo not given) | 2.27 µM (active) and 1.92 µM (active) | –
2 | CC(C)CCCC(C)(C)O | – | inactive
3 | NC(=O)c1c(Cl)cccc1Cl | – | inactive
4 | CCCCCCCCCC(=O)OCC | – | inactive
5 | CCOC(=O)CCCCCCCCC(=O)OCC | – | inactive
6 | CC(=O)OCC=C(C)CCC=C(C)CCC=C(C)C | – | inactive
7 | CCCCCCCC1CCCC1=O (stereo not given) | – | inactive
8 | O=C(O)C(F)(F)OC(F)(F)C(F)(F)OC(F)(F)C(F)(F)C(F)(F)C(F)(F)F | – | inactive
9 | O=S(=O)(O)C(F)(F)C(F)(F)OC(F)(F)C(F)(F)F | – | inactive
10 | CC1(C)[C@H](C=C(Cl)Cl)[C@H]1C(=O)OCc1cccc(Oc2ccccc2)c1 | – | inactive
11 | CC(C)Cc1ccc(C(C)C(=O)O)cc1 (stereo not given) | – | inactive
12 | CCOC(=O)C=Cc1ccccc1 | – | inactive
13 | C=C1CC/C=C(\C)CC[C@@H]2[C@@H]1CC2(C)C | 34.4 µM (active) | –
14 | O=C(O)C(F)(F)C(F)(F)C(F)(F)C(F)(F)C(F)(F)C(F)(F)C(F)(F)C(F)F | – | inactive
15 | CC(=O)c1ccc(C)cc1 | – | inactive
16 | C=C(C)C(=O)OCCC(F)(F)C(F)(F)C(F)(F)C(F)(F)C(F)(F)C(F)(F)C(F)(F)C(F)(F)F | – | inactive
17 | O=C1OC2(c3ccc(O)cc3Oc3cc(O)ccc32)c2ccccc21 | – | inactive
18 | c1ccc2c(c1)-c1ccc3ccc4cccc5cc-2c1c3c45 | – | inactive
19 | COC(=O)c1ccc(C(=O)OC)cc1 | – | inactive
20 | CCCO[Si](OCCC)(OCCC)OCCC | – | inactive

Row | SMILES | AC50 | outcome
21 | CCCCN(CCO)CCO | – | inactive
22 | C=CC(=O)OCC(CO)(COC(=O)C=C)COC(=O)C=C | 0.686 µM (active) | –
23 | CCC(=O)OCC=Cc1ccccc1 | – | inactive
24 | CC=CC(=O)C1=C(C)C=CCC1(C)C | – | inactive
25 | C=C(C)C(N)=O | – | inactive
26 | CC(C)(CO)CO | – | inactive
27 | CC/C(=C(\c1ccccc1)c1ccc(OCCN(C)C)cc1)c1ccccc1 | 10.4 µM (active) and 10.1 µM (active) | –
28 | c1ccc(Sc2ccccc2)cc1 | 8 µM (active) | –
29 | COc1ccccc1NC(=O)CC(C)=O | – | inactive
30 | Nc1ccc(N)c([N+](=O)[O-])c1 | – | inactive
31 | CC(C)(C)c1cccc(O)c1 | – | inactive
32 | CCCCCCCCCCCCS | – | inactive
33 | O=S1(=O)CC(Cl)(Cl)C(Cl)(Cl)C1 | 0.807 µM (active) | –
34 | CC(=O)OC(C)(C)C1CC=C(C)CC1 (stereo not given) | – | inactive
35 | C=C(F)C(=O)OC(C(F)(F)F)C(F)(F)F | – | inactive
36 | CCCCOCCOCCO | – | inactive
37 | OCCN1CCOCC1 | – | inactive
38 | C#C[C@]1(O)CC[C@H]2[C@@H]3CCc4cc(O)ccc4[C@H]3CC[C@@]21C | 5.56 µM (active) | –
39 | CC(=O)CCC=C(C)CCC=C(C)C | – | inactive
40 | c1ccc(OCCOc2ccccc2)cc1 | – | inactive

From PubChem BioAssay (EPA / NIEHS)
